Records with an inconclusive call do not appear. The source made the active and inactive calls. Unless noted, the call rests on the fitted dose curve; in most records, active means well fitted curve in the direction sought with a large enough effect; inconclusive means small, poorly fitted or top-dose-only effect, or another doubt; inactive means no such curve, though single readings can be large; an effect the other way counts as inactive or inconclusive.
How the values were obtained:
[1] = biological target: Glucocorticoid receptor (Homo sapiens) (UniProt P04150); assay: GR-GFP Redistribution (AID 450;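 active means compounds whose dose series gives a full or clear partial fitted curve of increased nuclear translocation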; further: potency means the concentration at half of the fitted maximal effect); settings: U2OS GR-GFP nuclear translocation, laser cytometry, 2 h
Chain of Glucocorticoid receptor (Homo sapiens) (P04150 whole entry, looked up, the tested form may be a part): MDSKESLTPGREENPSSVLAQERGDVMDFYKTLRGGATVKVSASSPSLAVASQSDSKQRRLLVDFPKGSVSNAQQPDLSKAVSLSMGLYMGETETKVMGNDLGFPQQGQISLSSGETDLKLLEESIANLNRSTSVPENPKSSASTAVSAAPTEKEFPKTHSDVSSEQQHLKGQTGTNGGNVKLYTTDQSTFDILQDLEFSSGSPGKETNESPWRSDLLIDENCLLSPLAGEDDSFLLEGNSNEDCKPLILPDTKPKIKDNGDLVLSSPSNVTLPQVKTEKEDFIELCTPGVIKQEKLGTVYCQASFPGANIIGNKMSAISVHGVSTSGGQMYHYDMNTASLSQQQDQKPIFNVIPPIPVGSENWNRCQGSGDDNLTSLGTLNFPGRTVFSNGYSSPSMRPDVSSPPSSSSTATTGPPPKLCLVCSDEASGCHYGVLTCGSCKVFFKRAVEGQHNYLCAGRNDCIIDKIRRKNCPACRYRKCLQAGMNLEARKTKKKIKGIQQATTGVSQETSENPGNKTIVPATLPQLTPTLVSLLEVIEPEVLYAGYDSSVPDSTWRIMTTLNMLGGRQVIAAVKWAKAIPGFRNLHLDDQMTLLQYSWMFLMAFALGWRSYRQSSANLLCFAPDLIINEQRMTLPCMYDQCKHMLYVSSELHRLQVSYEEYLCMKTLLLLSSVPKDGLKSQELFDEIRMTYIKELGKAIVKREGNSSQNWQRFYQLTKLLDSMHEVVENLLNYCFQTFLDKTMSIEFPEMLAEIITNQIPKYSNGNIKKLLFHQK

[2] = biological target: Glucocorticoid receptor (Homo sapiens) (UniProt P04150); assay: GR-EFC Redistribution (AID 451; calls by dose curve; further: potency means the concentration at half of the fitted maximal effect); settings: CHO-K1 GR-EFC translocation, beta-gal luminescence, 2 h
In short: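 CHO-K1 cells expressing nuclear EA and GR-ED fragments of b-gal; compounds titrated up to 46 uM final, 2 h at 37 C. GR nuclear translocation read as complemented b-gal luminescence after 1 h RT detection.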

[3] = biological target: Cytochrome P450 2C9 (Homo sapiens) (UniProt P11712); assay: qHTS Assay for Inhibitors and Substrates of Cytochrome P450 2C9 (AID 883); further: potency means the concentration at half of the fitted maximal effect; nearly all actives have a fitted effect of over 60% in size
Chain of Cytochrome P450 2C9 (Homo sapiens) (P11712 whole entry, looked up): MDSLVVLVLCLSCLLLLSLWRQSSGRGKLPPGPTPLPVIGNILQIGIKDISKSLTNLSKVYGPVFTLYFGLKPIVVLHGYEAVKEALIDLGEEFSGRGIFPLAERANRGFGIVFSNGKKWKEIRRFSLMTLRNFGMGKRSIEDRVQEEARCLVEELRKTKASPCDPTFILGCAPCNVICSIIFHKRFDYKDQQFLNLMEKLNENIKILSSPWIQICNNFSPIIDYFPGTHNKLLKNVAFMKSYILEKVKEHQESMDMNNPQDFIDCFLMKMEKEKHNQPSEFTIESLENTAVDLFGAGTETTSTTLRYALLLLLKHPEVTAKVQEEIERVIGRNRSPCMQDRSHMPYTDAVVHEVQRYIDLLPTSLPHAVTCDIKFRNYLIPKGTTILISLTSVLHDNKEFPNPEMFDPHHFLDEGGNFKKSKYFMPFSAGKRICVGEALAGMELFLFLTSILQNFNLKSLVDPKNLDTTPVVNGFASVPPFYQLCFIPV
In short: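 Human CYP2C9 (10nM) with Luciferin-H at 100uM (its KM) in 25mM KPO4; compound preincubated 10 min at 37C, then NADPH regeneration for 60 min at 37C. Luciferin read by luminescence after detection reagent; normalized to 57uM sulphaphenazole as full inhibition.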

[4] = biological target: Cytochrome P450 2C19 (Homo sapiens) (UniProt P33261); assay: qHTS Assay for Inhibitors and Substrates of Cytochrome P450 2C19 (AID 899); further: potency means the concentration at half of the fitted maximal effect; nearly all actives have a fitted effect of over 60% in size
Chain of Cytochrome P450 2C19 (Homo sapiens) (P33261 whole entry, looked up): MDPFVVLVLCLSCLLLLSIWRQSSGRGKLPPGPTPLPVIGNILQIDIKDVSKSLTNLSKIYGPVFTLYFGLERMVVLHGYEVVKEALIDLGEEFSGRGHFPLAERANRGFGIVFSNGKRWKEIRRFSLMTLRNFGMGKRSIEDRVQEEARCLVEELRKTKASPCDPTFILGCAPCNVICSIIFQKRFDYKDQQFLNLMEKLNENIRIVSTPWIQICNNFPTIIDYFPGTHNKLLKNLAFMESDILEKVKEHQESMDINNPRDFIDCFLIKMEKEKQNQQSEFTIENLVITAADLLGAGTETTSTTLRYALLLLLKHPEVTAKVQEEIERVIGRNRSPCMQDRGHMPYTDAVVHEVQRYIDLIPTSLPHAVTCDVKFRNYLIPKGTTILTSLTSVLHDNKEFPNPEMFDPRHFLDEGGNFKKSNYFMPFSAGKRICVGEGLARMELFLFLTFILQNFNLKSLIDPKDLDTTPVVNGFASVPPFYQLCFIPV
In short: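 5 nM human CYP2C19 with 10uM Luciferin-H EGE (at KM) in 50mM KPO4, compound preincubated 10 min at 37C, then NADPH regeneration for 60 min at 37C. Luciferin read by luminescence after detection reagent; normalized to 57uM ketoconazole as full inhibition.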

[5] = qHTS Assay for Lipid Storage Modulators (AID 1519; calls by dose curve; on activity change, negative = inhibition: on the % scale 0 is the no-effect control and ±100 the full control effect); settings: Drosophila S3 cells, BODIPY lipid droplet/cell ratio, laser cytometry, cells loaded with oleic acid; for activity change, negative = inhibition: at 57.5 µM (top of the series)
In short: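 Cells seeded at 5,000 per well were treated with compounds over a concentration series and loaded with oleic acid (400 uM, as added). Lipid droplet fluorescence (488 nm excitation, 500-530 nm channel) was read by laser-scanning cytometry and normalized to 20 uM Triacsin C.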

[6] = biological target: Ubiquitin carboxyl-terminal hydrolase 1 (Homo sapiens) (UniProt O94782); assay: Inhibitors of USP1/UAF1: Pilot qHTS (AID 504865);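 further: rhodamine fluorescence freed from ubiquitin-rhodamine substrate followed over time; top concentration of the series differs between compounds; on the % scale 0 is the no-effect control and ±100 the full control effect; nearly all actives have a fitted effect of over 35% in size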
Chain of Ubiquitin carboxyl-terminal hydrolase 1 (Homo sapiens) (O94782 whole entry, looked up): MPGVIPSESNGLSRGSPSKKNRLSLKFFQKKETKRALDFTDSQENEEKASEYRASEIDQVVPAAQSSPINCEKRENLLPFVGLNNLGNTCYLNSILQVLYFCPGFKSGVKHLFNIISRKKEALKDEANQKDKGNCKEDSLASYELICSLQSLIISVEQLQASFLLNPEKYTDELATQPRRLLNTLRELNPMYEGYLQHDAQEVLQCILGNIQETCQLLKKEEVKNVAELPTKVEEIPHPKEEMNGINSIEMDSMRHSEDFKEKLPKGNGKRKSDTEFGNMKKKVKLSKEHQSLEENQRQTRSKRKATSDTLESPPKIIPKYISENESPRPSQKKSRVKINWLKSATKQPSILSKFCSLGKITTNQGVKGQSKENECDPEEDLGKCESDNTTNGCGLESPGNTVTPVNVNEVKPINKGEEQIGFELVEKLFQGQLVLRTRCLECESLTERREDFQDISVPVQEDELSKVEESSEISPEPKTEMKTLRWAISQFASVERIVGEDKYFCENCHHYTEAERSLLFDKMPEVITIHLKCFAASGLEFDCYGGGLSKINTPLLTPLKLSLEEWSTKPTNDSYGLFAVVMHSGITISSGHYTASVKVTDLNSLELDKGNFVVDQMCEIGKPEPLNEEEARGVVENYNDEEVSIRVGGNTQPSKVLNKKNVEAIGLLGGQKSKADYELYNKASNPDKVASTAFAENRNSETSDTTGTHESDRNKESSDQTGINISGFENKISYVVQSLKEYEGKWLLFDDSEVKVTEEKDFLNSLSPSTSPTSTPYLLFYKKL
In short: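 Deubiquitinase activity followed as kinetic rhodamine fluorescence release from 150 nM Ub-Rho. 1 nM USP1/UAF1 with compound, after 15 min room-temperature preincubation, in HEPES pH 7.8 buffer containing TCEP, EDTA, BSA and Tween-20.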

[7] = biological target: DNA dC->dU-editing enzyme APOBEC-3G (Homo sapiens) (UniProt Q9HC16); assay: qHTS for inhibitors of Vif-A3G interactions: Validation (AID 588379); further: 0% is about no effect
Chain of DNA dC->dU-editing enzyme APOBEC-3G (Homo sapiens) (Q9HC16 whole entry, looked up): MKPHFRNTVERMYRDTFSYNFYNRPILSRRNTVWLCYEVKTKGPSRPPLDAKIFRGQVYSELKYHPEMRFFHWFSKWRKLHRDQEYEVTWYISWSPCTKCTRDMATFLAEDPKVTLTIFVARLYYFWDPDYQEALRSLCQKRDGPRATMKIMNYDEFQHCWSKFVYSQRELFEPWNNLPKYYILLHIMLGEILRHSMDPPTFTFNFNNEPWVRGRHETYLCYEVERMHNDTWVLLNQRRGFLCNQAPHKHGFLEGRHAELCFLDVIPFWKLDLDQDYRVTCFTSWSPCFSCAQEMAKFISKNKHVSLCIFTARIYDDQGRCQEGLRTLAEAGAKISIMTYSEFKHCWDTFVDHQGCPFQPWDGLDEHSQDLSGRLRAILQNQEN
In short: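 Yellow fluorescence (Ex 488, Em 500-530) of Vif-coexpressing HeLa A3G-eYFP cells, scanned by Acumen cytometer, reports blocked A3G degradation. Cells plated at 700/well overnight at 37 deg C before compound addition, then a further overnight compound incubation at 37 deg C.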

[8] = test system: Zika virus NS2B-NS3 protease; assay: Primary screen GU AMC qHTS for Zika virus inhibitors (AID 1347154);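 further: 0% = no-inhibitor control and -100% = no-enzyme control; nearly all actives have a fitted effect of over 70% in size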
In short: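 Unlinked Zika NS2B hydrophilic domain–NS3 protease complex at 25 nM in 10 mM Tris-HCl pH 8.0, 0.01% Tween 20, with an AMC peptide substrate. Fluorescence change (340/450 nm) over 15 min at room temperature, normalized to controls, fitted to 4-parameter Hill.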

[9] = biological target: Mitogen-activated protein kinase 10 (Mus musculus) (UniProt Q61831); assay: JNK3 AlphaScreen Assay (AID 530; active means well fitted curve in either direction with a large enough effect, not every such curve was filed as active;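 further: kinase came from lysate of stimulated human HepG2 cells; signal reports phosphorylation of biotinylated GST-cJun 1-79 at Ser73 with 10 µM ATP; on the % scale 0 is the no-effect control and ±100 the full control effect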)
In short: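 HepG2 lysate (IL-1b/TNFa pre-activated) + biotin-GST-cJun 1-79 + anti-pSer73 cJun; cpd titration, 15 min RT; ATP 10 uM start; Tris pH 7.6, MgCl2, DTT, vanadate; beads in EDTA buffer; AlphaScreen.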

[10] = biological target: 3',5'-cyclic-AMP phosphodiesterase 4B (Homo sapiens) (UniProt Q07343); assay: qHTS Assay for Inhibitors of PDE-IV (AID 607; active means well fitted activation curve with a large enough effect in the main read-out, with a control signal flat, not every such curve was filed as active; further: % of control where 0% means no effect)
Chain of 3',5'-cyclic-AMP phosphodiesterase 4B (Homo sapiens) (Q07343 whole entry, looked up): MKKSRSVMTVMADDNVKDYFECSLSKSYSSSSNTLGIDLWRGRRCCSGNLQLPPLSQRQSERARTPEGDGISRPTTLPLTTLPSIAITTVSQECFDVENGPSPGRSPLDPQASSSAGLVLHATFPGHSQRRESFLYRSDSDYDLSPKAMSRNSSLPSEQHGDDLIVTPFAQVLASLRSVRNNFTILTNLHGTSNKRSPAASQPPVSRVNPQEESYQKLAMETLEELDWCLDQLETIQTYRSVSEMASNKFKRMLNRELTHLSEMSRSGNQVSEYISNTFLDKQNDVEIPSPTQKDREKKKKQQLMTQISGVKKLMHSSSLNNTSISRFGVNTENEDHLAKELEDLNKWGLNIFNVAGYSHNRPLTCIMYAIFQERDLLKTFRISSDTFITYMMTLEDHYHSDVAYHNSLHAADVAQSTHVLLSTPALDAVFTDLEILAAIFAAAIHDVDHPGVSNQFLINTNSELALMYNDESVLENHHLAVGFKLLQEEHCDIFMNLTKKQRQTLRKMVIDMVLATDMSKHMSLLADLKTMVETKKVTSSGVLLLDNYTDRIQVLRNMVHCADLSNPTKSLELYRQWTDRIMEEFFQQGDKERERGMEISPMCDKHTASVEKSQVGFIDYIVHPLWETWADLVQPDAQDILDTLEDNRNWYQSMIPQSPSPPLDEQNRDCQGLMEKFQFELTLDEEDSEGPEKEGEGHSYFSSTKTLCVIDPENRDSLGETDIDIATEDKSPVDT
In short: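 The readout is membrane depolarisation from a cAMP-sensing CNG channel, detected with a potential dye at ex 535/em 590. Cells were HEK293-derived (endogenous PDE-IV) at 1000 cells/well, titrated up to 22.9 uM final.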

[11] = biological target: Cytochrome P450 1A2 (Homo sapiens) (UniProt P05177); assay: p450-cyp1a2 (AID 410; calls by dose curve;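 further: -100% = full effect of reference inhibitor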)
Chain of Cytochrome P450 1A2 (Homo sapiens) (P05177 whole entry, looked up): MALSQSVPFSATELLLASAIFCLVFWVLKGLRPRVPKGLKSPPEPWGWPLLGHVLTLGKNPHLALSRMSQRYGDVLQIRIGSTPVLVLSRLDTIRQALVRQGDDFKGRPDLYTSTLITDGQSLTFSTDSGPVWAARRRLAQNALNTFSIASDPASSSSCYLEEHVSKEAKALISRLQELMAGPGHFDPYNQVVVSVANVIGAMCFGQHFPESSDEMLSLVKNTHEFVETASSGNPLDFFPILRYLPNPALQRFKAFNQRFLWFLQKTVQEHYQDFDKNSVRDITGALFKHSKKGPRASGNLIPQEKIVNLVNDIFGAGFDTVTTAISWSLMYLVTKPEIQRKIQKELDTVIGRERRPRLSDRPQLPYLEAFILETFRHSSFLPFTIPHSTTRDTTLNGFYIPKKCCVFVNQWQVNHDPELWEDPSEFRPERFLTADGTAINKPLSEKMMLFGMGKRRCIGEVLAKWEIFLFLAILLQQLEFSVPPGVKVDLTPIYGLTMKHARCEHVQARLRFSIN
In short: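 20nM CYP1A2, 100uM Luciferin-ME (=Km), 100mM KPO4; cpd 10 min RT; +NADPH regen, 60 min RT; stop/detect 20 min; luminescence. Normalized to furafylline 57 uM = full inhibition.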

[12] = measured here: cell count channel max response
[13] = measured here: lipid channel max response

Nc1nc(Nc2ccccc2)nc2c1ncn2[C@@H]1O[C@@H](CO)[C@H](O)[C@H]1O
-4.59%: max response [5, 13]
-2.49%: max response [5, 12]
inactive: Potency [1] > 46 µM | Potency [2] > 46 µM | activity change, negative = inhibition [5] -4.73% | Potency [6] | Potency [7] | Potency [8]
active: Potency [3] 0.794 µM | Potency [4] 0.631 µM

N[C@H]1CCN(O)C1=O
-8.46%: max response [5, 12]
-12.7%: max response [5, 13]
inactive: Potency [1] > 46 µM | Potency [2] > 46 µM | Potency [9] | activity change, negative = inhibition [5] -6.49% | Potency [6] | Potency [7] | Potency [8]

NC1(C(=O)O)CCC1
inactive: Potency [1] > 46 µM | Potency [2] > 46 µM | Potency [9] | Potency [10] | activity change, negative = inhibition [5] 3.54% | Potency [6] | Potency [7] | Potency [8]
-18.5%: max response [5, 12]
-13.7%: max response [5, 13]

N[C@H](CCC(=O)NCC(=O)O)C(=O)O
4.97%: max response [5, 12]
3.09%: max response [5, 13]
inactive: Potency [11] | Potency [1] > 46 µM | Potency [9] | Potency [10] | activity change, negative = inhibition [5] -2.27% | Potency [6] | Potency [7] | Potency [8]
